The supplement of paper PMC5499739
The full ranking holds about 16,000 sequences; the median of “Z-score” is about -0.37, and the highest 2% start at about 3.1. The list comes from a sample in which the highest values are over-represented; it also holds similar and randomly drawn sequences.

test system: RBM10 RRM1-ZnF-RRM2 (GST-tagged construct); test: RNAcompete 7-mer binding Z-score; higher = stronger binding preference
Method in brief: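 Bound RNA was identified by microarray hybridisation after GST-tagged RBM10 constructs (20 pmol) had been mixed with 1.5 nmol of a designed pool of 241 399 RNAs up to 41 nt, transcribed from microarray-derived DNA templates. Binding ran for 30 min at 4°C in 1 ml Hepes pH 7.8 buffer with KCl, NaCl, glycerol, DTT, BSA and glutathione Sepharose beads, with four 2-min washes at 4°C afterwards. For every heptamer motif, a one-sided Z-score for enrichment was computed across the probes that contained it.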

Sequence | RNAcompete 7-mer binding Z-score
AACGGGU | 3.25
CGGAGGC | 1.24
CACUUCC | -0.868
AGGCGUA | 0.716
CUGGGAU | 0.964
CCGUCCA | -0.704
UUAGCUC | -0.781
GAGGGAU | 3.31
AGAUGCU | -0.777
GGACCGU | 0.0532
UUGGGGU | 2.84
AAUUGUG | -0.00512
CUCCGAC | -0.664
AAGGGAG | 4.04
UUGGGGC | 2.04
CAUUUGC | -1.04
UGACACA | -0.315
CUGUCCU | -0.817
GAGGGUA | 4.4
GGGUAGC | 2.69
AGGAAUG | 2.07
GAUGGUA | 2.46

Sequence | RNAcompete 7-mer binding Z-score
GUCCACU | -0.653
AGGUUGU | 0.691
UCGGGGU | 1.76
UUGAGGG | 3.15
GUACCCC | -0.242
UGGUACA | 0.949
UUGGGUU | 2.05
CAAUGGG | 3.4
CGUUUGC | -0.766
GGUGGGU | 3.47
GCAGCCC | -0.497
CGGAGGU | 2.46
CAACUAC | -0.628
AUAAUCU | -0.65
AGAACGG | 1.84
GUGGGGU | 4.45
CUGGGUA | 1.78
AUUACAC | -0.537
AUUGUGA | 0.108
CAGGAGA | 2.02
GGGCGGG | 3.52
CGAUAUC | -0.5

Sequence | RNAcompete 7-mer binding Z-score
CGUAAGG | 0.844
AUGGGGC | 2.6
GCUUCCG | -0.799
CAGGGGU | 2.91
UCGCGUU | -0.602
GGUGAAA | 1.83
ACCCUCA | -0.846
GAGCGAC | 0.177
UAGGGCU | 1.3
UUGAGGC | 0.341
GCGGGGG | 3.51
UGAAAUU | -0.686
UAGGAAA | 1.6
AGAAGCU | -0.508
GAGGAAA | 2.2
CGGGGUC | 1.9
GGUGAGA | 2.68
GAAGGAU | 3.32
AUGUGGC | 0.84
AACCUAA | -0.734
UCAUGGG | 1.19
AGGGGUG | 3.14

Sequence | RNAcompete 7-mer binding Z-score
CACAAUU | -0.577
AGGAGUG | 2.8
UUCGUCG | -0.3
AUAAGUU | -0.249
AGCAUUU | -0.726
GGGUAGA | 3.84
GGAUAGG | 4.1
GGUGGUG | 3.25
UAGGGUG | 4.51
CAAGGAA | 1.77
AUGGAGU | 2.24
GUCUAUA | -0.479
UGGGAAU | 2.42
AUAGAGA | 0.501
CAUGGGG | 2.51
UCCAUUU | -0.872
AGAGCGA | 0.581
GGGCGAC | 1.94
ACAGAUC | -0.508
CAGGGGA | 2.8
UGGGGGA | 3.33
GUGGAAU | 2.34

Sequence | RNAcompete 7-mer binding Z-score
AUGGAAG | 3.16
ACUAUAU | -0.544
UUAGCGC | -0.617
UAAGGUA | 1.39
CCGGGGU | 1.71
AGGAUAG | 2.21
CUAGGAG | 0.534
GGAGGCU | 1.29
CAGGGUG | 2.84
CGGGGAG | 2.54
CGUGGUG | 1.44
AGUGGUA | 1.92
UGAAGGC | 1.21
AUAGACA | 0.0532
UGGGGAU | 3.05
AAGGGUA | 4.27
GGCUUCA | -0.428
ACCUCCG | -0.737
CGGGUGG | 3.24
UGCGGGA | 1.7
CGGGAUA | 1.44
CAUGAGG | 1.35
